Hits are enriched below; roughly 2.8% of the tested compounds scored in any of these assays.
POLI inh: blocks human DNA polymerase iota activity; Pol iota fluorescent replication assay, 10 min; AID 588590; 1% of 390,000 active; Q9UNA4; Potency, µM (doses to about 115 µM), for the others: at the top dose activity, negative = inhibition, usual class: inhibitors; further: potency means the concentration at half of the fitted maximal effect
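Fluorescent replication assay read twice, at 0 min and 10 min after adding 50 nM (final) substrate. Enzyme (10 nM) and compounds were first incubated 15 min at room temperature; enzyme-free buffer wells were negative controls.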
WRN helicase inh: blocks human WRN helicase; Potency, µM (series often up to 114 µM), without a hit: at the top dose activity change, negative = inhibition, most hits filed as inhibitors; 0.46% of 360,000 active; Q14191; WRN helicase unwinding, fluorescent forked duplex, kinetic; further: potency means the concentration at half of the fitted maximal effect; on the % scale 0 is the no-effect control and ±100 the full control effect; nearly all actives have a fitted effect of over 55% in size
Target sequence (Q14191 whole entry, looked up): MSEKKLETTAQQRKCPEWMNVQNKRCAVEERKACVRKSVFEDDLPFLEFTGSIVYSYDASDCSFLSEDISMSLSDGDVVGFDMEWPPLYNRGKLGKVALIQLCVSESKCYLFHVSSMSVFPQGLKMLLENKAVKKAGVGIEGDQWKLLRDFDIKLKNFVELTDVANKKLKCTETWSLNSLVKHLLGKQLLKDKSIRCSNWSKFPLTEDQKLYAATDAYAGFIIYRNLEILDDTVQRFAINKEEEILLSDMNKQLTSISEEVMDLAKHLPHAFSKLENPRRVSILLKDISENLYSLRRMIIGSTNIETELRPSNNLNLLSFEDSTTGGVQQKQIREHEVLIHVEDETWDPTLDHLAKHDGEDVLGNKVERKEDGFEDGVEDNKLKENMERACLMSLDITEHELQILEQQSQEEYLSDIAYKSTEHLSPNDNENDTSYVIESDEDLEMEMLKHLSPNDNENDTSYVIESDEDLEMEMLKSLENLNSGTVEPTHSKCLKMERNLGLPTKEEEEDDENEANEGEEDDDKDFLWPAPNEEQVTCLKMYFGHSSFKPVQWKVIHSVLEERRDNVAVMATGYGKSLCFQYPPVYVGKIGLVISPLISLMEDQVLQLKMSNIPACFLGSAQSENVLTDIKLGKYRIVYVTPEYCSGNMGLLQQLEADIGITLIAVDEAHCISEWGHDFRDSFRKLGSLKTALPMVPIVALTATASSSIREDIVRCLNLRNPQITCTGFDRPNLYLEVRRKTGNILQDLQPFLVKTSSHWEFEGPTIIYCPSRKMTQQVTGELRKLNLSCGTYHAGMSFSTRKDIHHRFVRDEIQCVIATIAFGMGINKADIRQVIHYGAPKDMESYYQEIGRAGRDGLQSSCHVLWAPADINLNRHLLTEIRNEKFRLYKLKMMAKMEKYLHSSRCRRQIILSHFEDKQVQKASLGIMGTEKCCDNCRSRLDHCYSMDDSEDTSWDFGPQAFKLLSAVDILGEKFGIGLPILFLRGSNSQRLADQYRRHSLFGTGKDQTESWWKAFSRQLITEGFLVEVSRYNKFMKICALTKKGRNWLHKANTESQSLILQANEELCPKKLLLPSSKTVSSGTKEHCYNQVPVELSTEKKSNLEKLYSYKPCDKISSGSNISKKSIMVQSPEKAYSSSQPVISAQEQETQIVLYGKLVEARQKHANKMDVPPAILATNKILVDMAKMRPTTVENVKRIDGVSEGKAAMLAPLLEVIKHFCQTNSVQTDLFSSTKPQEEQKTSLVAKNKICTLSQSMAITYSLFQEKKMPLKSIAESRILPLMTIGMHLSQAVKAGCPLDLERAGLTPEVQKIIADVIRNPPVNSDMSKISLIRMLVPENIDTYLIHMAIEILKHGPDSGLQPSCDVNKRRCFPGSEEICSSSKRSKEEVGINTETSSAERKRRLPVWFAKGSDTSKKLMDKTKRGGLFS
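Kinetic fluorescence helicase assay: unwinding of a quenched forked DNA duplex (100 nM final) with 2 mM ATP final raises red fluorescence (525/598 nm). Compounds sat 15 min at room temperature with 20 nM WRN beforehand.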
Pol beta inh: blocks human DNA polymerase beta activity. Potency, µM (doses to about 114 µM), inactives show top-dose activity change, negative = inhibition, usual class: inhibitors. 1.3% of 340,000 active. Pol beta primer extension/strand displacement, fluorescence kinetic; further: potency means the concentration at half of the fitted maximal effect; on the % scale 0 is the no-effect control and ±100 the full control effect
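Preincubation: enzyme (10 nM) with compound, 15 min, RT. Reaction: substrate added to 50 nM final. Reads: 0 and 10 min. Analysis: normalized, Hill fit.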
PI5P4Ka inh: inhibitors of human PI5P4K alpha | P48426 | PI5P4Kalpha enzyme, ADP-Glo luminescence, 60 min; hits give low values | max response, % | 1.2% of 330,000 active | AID 652105; active means max response of -50% or lower; inconclusive means between -30% and -50%; inactive means -30% or higher; further: value at the top dose of about 77 µM; on the % scale 0 is the no-effect control and ±100 the full control effect
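Controls without substrate or without enzyme flank wells where PI5P4Kalpha converts substrate using 5 microM ATP (final). Incubation lasts 60 minutes at room temperature; ADP formed is read by ADP-Glo luminescence.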
POLH inh: blocks human DNA polymerase eta activity | recombinant Pol eta, fluorescent DNA replication assay | Q9Y253 | Potency, µM (series often up to 114 µM), for inactives: at the highest dose activity change, negative = inhibition, actives largely listed as inhibitors | 1.2% of 390,000 active; further: potency means the concentration at half of the fitted maximal effect; on the % scale 0 is the no-effect control and ±100 the full control effect
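Fluorescent replication assay: 50 nM final substrate added after a 15 min room-temperature compound preincubation with 10 nM enzyme. Signal taken at 0 min and again at 10 min.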
Pol kappa inh: inhibitors of human DNA polymerase kappa. Q9UBT6. purified Pol kappa, fluorescent DNA synthesis assay, 10 min. Potency, µM (doses to about 107 µM), for inactives: at the highest dose activity, negative = inhibition, usual class: inhibitors. 0.53% of 400,000 active; further: potency means the concentration at half of the fitted maximal effect; on the % scale 0 is the no-effect control and ±100 the full control effect
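10 nM Pol kappa was preincubated with compounds for 15 min at room temperature. Reaction started with 50 nM (final) substrate. Fluorescence read kinetically at 0 and 10 min.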
An asterisk follows results filed as active; ? = inconclusive; · = no result shown; ! = not active in a repeat; [ ] = remark or other dose. Unless noted, the call rests on the fitted dose curve; in most records, active means well fitted curve in the direction sought with a large enough effect; inconclusive means small, poorly fitted or top-dose-only effect, or another doubt; inactive means no such curve, though single readings can be large; an effect the other way counts as inactive or inconclusive.

SMILES	POLI inh	WRN helicase inh	Pol beta inh	PI5P4Ka inh	POLH inh	Pol kappa inh
Cc1ccc(/C=C/C(=O)Nc2nccs2)o1	64%	3%	86%	-5	-3%	3%
Cc1cc(NS(=O)(=O)c2ccc(Nc3nc(-c4ccc(C)c(C)c4)cs3)cc2)no1	-15%	?	?	?	?	-5%
Cc1ccc2sc(NNC(=O)c3cc(=O)c4ccccc4o3)nc2c1C	?	-6%	-2%	?	-24%	-9%
CC[n+]1ccccc1/C=C1\Sc2ccc(C)cc2N1C	?	-18%	71µM*	0	-9%	3%[60.1 µM]
NC(=O)c1c(NC(=O)CN2C(=O)CCC2=O)sc2c1CCCCC2	31%	-6%	-22%	-11	-17%	4%
CC(OC(=O)C1=Cc2ccccc2OC1)C(=O)NCC1CCCO1 (stereo not drawn)	?	-33%	·	-63*	-10%	?
CC[C@H](C)/C=C(C)/C=C/C(=O)Cc1cc(O)c(C)c(O)c1C=O	?	-6%[11.6 µM]	?	-57*	50µM*	-40%
CCNc1nc2[nH]c(=O)c3c(c2s1)OC(N)=C(C#N)C3c1ccc(C)cc1 (stereo not drawn)	14%	-30%	0%	-67*	-16%	-4%
COc1ccccc1CNC(=O)c1ccc(N2CCCC2)c(NC(=O)NCc2ccccc2)c1	10%	·	-2%	·	-9%	-4%[60.1 µM]
COc1cc(Cl)c(C)cc1NC(=O)c1ccccc1NC(=O)CN1CCOCC1	?	-4%	?	0	79µM*	?
Nc1ccc2ccc(O)cc2c1	?	?	·	-19	50µM*	?
CCCCCCCCCCCCCCCC[n+]1ccc(CC(O)c2c(C)[nH]c3ccccc23)c2ccccc21 (stereo not drawn)	118%	·	·	·	·	64%
O=C(CSc1nnc(-c2ccco2)c(-c2ccco2)n1)c1ccccc1	18µM*	?	-5%	?	35µM*	79µM*
Cc1cc(C)nc(OC(C(=O)O)C(OCC(C)C)(c2ccccc2)c2ccccc2)n1 (stereo not drawn)	13%	2%	-14%	0	?	0%
COc1ccc(Cn2c(SCC(=O)N3CCN(c4ccc(F)cc4)CC3)nc3ccccc32)cc1	28%	·	1%	·	-12%	7%
O=c1cc(-c2nn[nH]n2)[nH]c(=O)[nH]1	-8%	-2%	·	-70*	-10%	-4%
CCOC(=O)c1c(NC(=O)COC(=O)c2ccc(NC(=O)CC#N)cc2)sc(C(=O)NC)c1C	?	?	·	?	10µM*	?
COc1ccccc1NC(=O)CSc1nc(N)c(-c2ccccc2)c(=O)[nH]1	18%	-2%	-7%	-1	-7%	5%
O=C(NCc1ccco1)C(c1ccc(F)cc1)N(CC1CCCO1)C(=O)Cn1nnc2ccccc21 (stereo not drawn)	16%	1%	0.32µM*	-2	-17%	-6%
O=C1C=C(O)c2cccc(O)c2C1=O	?	-25%	20µM*	?	35µM*	?
O=C(O)C1C2C=CC(C2)C1C(=O)NCCc1ccncc1 (stereo not drawn)	-13%	2%	50µM*	-5	?	-19%
O=C(Cc1cccs1)NCC1CCCO1 (stereo not drawn)	?	-9%[57.1 µM]	13µM*	·	?	-29%
CCCCOc1ccc(C(C)NC(=O)c2cccc(Nc3nc4ccccc4n4nnnc34)c2)cc1 (stereo not drawn)	12%	·	-1%	·	3%	-1%
COc1ccc(/C=N\NC(=O)c2ccc(=O)[nH]n2)cc1O	32µM*	-17%[11.6 µM]	13µM*	6	-10%	?
CCCc1nc2ccccc2n1C(C(=O)NC(C)(C)C)C1CC1 (stereo not drawn)	·	0%	·	0	·	·
SMILES	POLI inh	WRN helicase inh	Pol beta inh	PI5P4Ka inh	POLH inh	Pol kappa inh
CCOc1ccc(C(=O)c2ccc(O)c(O)c2O)cc1	·	·	·	·	·	3.5µM*
CC(C(=O)O)C1CCC2C3CC=C4CC(O)CC[C@@]4(C)C3CC[C@]12C (stereo partly drawn)	·	·	·	·	·	-5%[60.1 µM]
O=C(COC(=O)CNC(=O)c1ccccc1F)Nc1ncc(Cl)cc1Cl	?	-11%[11.6 µM]	·	-13	50µM*	-23%
CCCCN(CC)CCCNC(=O)c1cc2c(-c3ccc(OC)c(OC)c3)nn(C)c2s1	?	-29%	3.5µM*	0	?	-23%
Cn1cc(S(=O)(=O)N2CCCC2)cc1C(=O)Nc1cccc(C(F)(F)F)c1	31%	4%	35%	3	-2%	1%
Cc1cc(NC(=O)Cn2c(=O)oc3cc(S(=O)(=O)N4CCCC4)ccc32)ccc1Br	-3%	·	13µM*	·	-20%	2%[60.1 µM]
CCn1c(SCC(=O)N/N=C/c2ccc(C)o2)nnc1-c1ccc(C)cc1	3%	-1%	34%	5	-21%	0%
CCOC(=O)C1CCCN(S(=O)(=O)c2cc(-c3onc(C)c3C)ccc2OC)C1 (stereo not drawn)	15%	·	-25%	·	-21%	-13%
COc1ccc(N2C(=O)CC(S/C(N)=N/N=C/c3ccnc4ccccc34)C2=O)cc1 (stereo not drawn)	·	·	33%	·	·	·
CO/N=C(/C(=O)N[C@@H]1C(=O)N2C(C(=O)O)=C(CSC(=O)c3ccco3)CSC12)c1csc(N)n1 (stereo partly drawn)	·	·	·	·	·	0%[19.4 µM]
O=C(COc1ccc2ccccc2c1)Nc1ccc(O)c(-c2nc3ccccc3o2)c1	2%	·	·	·	·	-3%
O=c1oc2ccc(Cl)cc2cc1-c1cn2c(n1)sc1ccccc12	-2%	·	-3%	·	-4%	-5%[60.1 µM]
CCOC(=O)[C@]12CCC=C1N(Cc1ccc3c(c1)OCO3)C(=O)[C@H](CC(=O)N1CCC(c3ccccc3)CC1)C2	·	-3%	·	2	·	·
COc1ccc(-n2c(-c3ccc(Cl)cc3)c[n+]3c2CCc2ccccc2-3)cc1	33%	6%	0%	4	-18%	-4%
CSc1nsc2nc(=O)c(/C=C3\C=Nc4ccccc43)c(N)n12	-20%	-18%	-2%	-56*	?	0%
Cc1ccc(CSc2oc(-c3ccco3)nc2S(=O)(=O)c2ccc(Br)cc2)cc1	56µM*	·	-27%	·	-9%	?
OC[C@H]1O[C@@H](c2nc(-c3ccc4[nH]ccc4c3)no2)[C@H](O)[C@@H](O)[C@H]1O	·	-2%	·	-1	·	·
